Screening results deposited in PubChem BioAssay by National Center for Advancing Translational Sciences (NCATS).
Hits are enriched below; roughly 1.9% of the tested compounds scored in any of these assays.
Menin MLL FP TR = qHTS Assay for Inhibitors Targeting the Menin-MLL Interaction in MLL Related Leukemias: Competition With Texas Red Labeled MLL-derived Mutant Peptide. O00255. Menin + Texas Red MLL mutant peptide, fluorescence polarization. Potency, µM (series often up to 61.6 µM), for inactives: at the top dose FP activity change, negative = inhibition, usual class: inhibitors. 0.23% of 270,000 active. AID 1768, 2009; active means well fitted inhibition curve with a large enough effect in the polarisation, with a control signal flat, not every such curve was filed as active; inconclusive means small, poorly fitted or top-dose-only effect, or effect the other way, or a change in a side signal; inactive means no such curve, though single readings can be large or run the other way; the % refers to the polarisation; further: potency means the concentration at half of the fitted maximal effect; % of control where 0% means no effect
ClpP mod = qHTS Assay for Activators of ClpP; ATP-dependent Clp protease proteolytic subunit (Bacillus subtilis (strain 168)), P80244; purified B. subtilis ClpP, FRET peptide cleavage, 20 min; Potency, µM (highest dose often 57.5 µM), inactives show top-dose activity change, negative = active; 1.9% of 340,000 active; AID 651965, 2013; active means well fitted falling curve with a large enough effect; inconclusive means small, poorly fitted or top-dose-only effect; inactive means no such curve, though single readings can be large or run the other way; further: potency means the concentration at half of the fitted maximal effect; the source files actives as falling curves though it sought activators and does not explain the sign; nearly all actives have a fitted effect of over 65% in size
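ClpP 10 microg/mL final, pH 8 Tris/KCl buffer with BSA, glycerol, Tween-20; compound pinned in; FRET-FV substrate; RT 20 min; Ex320/Em430; ΔFRET vs ADEP 5.8 microM, DMSO, no enzyme.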
PINK1 expr mod = A Quantitative High throughput Screen to Identify Chemical Modulators of PINK1 Expression. PINK1 immunofluorescence, high-content cytometry, 24 h. 0.2% of 410,000 active. Potency, µM (doses to about 76.6 µM), inactives show top-dose activation (PINK1 increase), most hits filed as activators; active means well fitted activation curve with a large enough effect; inconclusive means small, poorly fitted or top-dose-only effect; cell line not stated here; further: potency means the concentration at half of the fitted maximal effect; % of control where 0% means no effect; nearly all actives have a fitted effect of over 65% in size
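Stable cell line, 250 cells/well, 12 h attachment; compounds pinned at 5 concentrations, 24 h; CCCP control. Fixed with nuclear dye, primary antibodies 12 h at 10 degrees C, secondary plus cell stain; laser-scanning cytometer read.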
Epigenetic reg = Quantitative High-Throughput Screen for Regulators of Epigenetic Control; murine LDR cells, GFP reporter derepression, 30 h; Potency, µM (titrated, usually from 53.9 µM), for inactives: top-dose GFP activation, most hits filed as activators; 0.2% of 280,000 active; active means well fitted activation curve with a large enough effect; inconclusive means small, poorly fitted or top-dose-only effect; further: potency means the concentration at half of the fitted maximal effect; % of control where 0% means no effect; nearly all actives have a fitted effect of over 60% in size
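Reporter derepression read as number of fluorescent GFP-positive objects, 20-120 um in size, counted by laser-scanning cytometer. Mouse LDR line with an epigenetically silenced CMV-GFP locus; compound incubation 30 h, 37 C.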
MLL CXXC-DNA inh = qHTS Fluorescence Polarization Assay for Inhibitors of MLL CXXC domain - DNA interaction. 0.037% of 290,000 active. AID 2662, 2010. Potency, µM (top dose mostly 115 µM), for the others: at the top dose activity change, negative = inhibition, usual class: inhibitors. MLL-CXXC / FITC-HOXA9 DNA fluorescence polarization; active means well fitted inhibition curve with a large enough effect in the polarisation, with a control signal flat, not every such curve was filed as active; inconclusive means small, poorly fitted or top-dose-only effect, or effect the other way, or a change in a side signal; inactive means no such curve, though single readings can be large or run the other way; the % refers to the polarisation; further: potency means the concentration at half of the fitted maximal effect
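Purified MLL-CXXC (added from a 7 uM solution) was preincubated 5 min at ambient with pinned compounds in 50 mM Tris-HCl pH 7.5, 50 mM NaCl, 1 mM DTT, 0.05% BSA. Fluorescein-labeled HOX-A9 DNA (50 nM solution) followed, 30 min, then polarization read.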
Menin-MLL FL inh = qHTS Assay for Inhibitors Targeting the Menin-MLL Interaction in MLL Related Leukemias: Competition With Fluorescein Labeled MLL-derived Peptide | Fluorescence polarization, fluorescein-MLL peptide displacement from menin | 290,000 tested, under 10 active | FP activity change, % at 61.4 µM; active means well fitted curve in the direction sought with a large enough effect in the polarisation, not every such curve was filed as active; inconclusive means small, poorly fitted or top-dose-only effect, or effect the other way, or a change in a side signal; inactive means no such curve, though single readings can be large or run the other way; the % refers to the polarisation; further: % of control where 0% means no effect
* marks the source's active call; other numbers are inactive results; ? = inconclusive; nt = not tested or not shown; [ ] = another dose, or the depositor's remark.

SMILES | Menin MLL FP TR | ClpP mod | PINK1 expr mod | Epigenetic reg | MLL CXXC-DNA inh | Menin-MLL FL inh
CCc1ccc(NCc2cc3cc4c(cc3n(CC(=O)Nc3ccc(Cl)cc3)c2=O)OCO4)cc1 | nt | 5% | 0% | -8% | nt | nt
COc1ccc(-c2nnc(Nc3nc4c(OC)cccc4s3)o2)c(OC)c1 | 23% | 16µM* | 13%[38.3 µM] | 3% | 12% | 0
CS(=O)(=O)c1ccc(-c2nc(-c3ccc(F)cc3)c(-c3ccncc3)[nH]2)cc1 | nt | nt | nt | 1% | nt | nt
COc1cc2c(cc1NC(=O)COc1ccc3ccccc3c1)oc1ccccc12 | 5% | 3.2µM* | -1% | 0% | 24% | 3
CCOC(=O)c1[nH]c2ccc(OCC)cc2c1NC(=O)CN1CCCC(C)C1 (configuration not stated) | 1% | 14µM* | 0% | -2% | -3% | -2
Cn1c(/C(C#N)=C/C2CC=CCC2)nc2ccccc21 (configuration not stated) | 13% | -27% | 1%[38.3 µM] | 0% | -6% | -1
O=C(O)c1ccc(NC(=O)c2cc3c([nH]c2=O)CCCC3=O)cc1 | nt | ? | -1% | nt | nt | nt
O=Cc1cn(-c2ccccc2)nc1-c1cc2cc(O)ccc2oc1=O | nt | 230% | 7%[38.3 µM] | -1% | 4% | 19
CCN1/C(=C/c2ccc3ccccc3[n+]2CCCS(=O)(=O)[O-])C=Cc2cc(C)ccc21 | ? | nt | 0% | nt | -9% | ?
Brc1ccc(/C=C2\C=Cc3ccccc32)cc1 | nt | 1% | 2% | nt | nt | nt
CC1CCN(C2(O)C(=O)Nc3ccc(Cl)cc32)CC1 (configuration not stated) | ? | 13µM* | 1% | nt | 2% | 3
COc1ccccc1-c1ccnc(-n2ncc(C(=O)NCCc3ccccn3)c2C)n1 | nt | nt | 0% | nt | nt | nt
CCOc1ccc2nc(NCCNC(=O)C(C)C)c(C)cc2c1 | 2% | 16µM* | -2% | -2% | -3% | 2
CCN(CC)CCNC(=O)c1cnn(-c2ncc3c(n2)-c2ccc(OC)cc2CC3)c1C | nt | nt | -1% | nt | nt | nt
CCCC(=O)NC(=S)Nc1cc(-c2nc3ncccc3o2)ccc1C | nt | 9% | 4% | -2% | 8% | -2
CC[N+](C)(C)c1ccc(/C=C/c2ccnc3ccccc23)cc1 | nt | -1% | nt | nt | nt | nt
O=C(COc1ccc2c(c1)C(=O)CC1(CCCCC1)O2)NCc1ccccc1 | -9% | -17% | -1% | -2% | -12% | 4
O=c1c2ccccc2nc(SCc2nnc(-c3ccccc3)o2)n1-c1ccc(F)cc1F | -9% | 25µM* | 1% | -3% | -2% | 1
CCN(CC)Cc1c(O)ccc2c(=O)c(-c3ccccc3)coc12 | -5% | 4% | 1% | nt | 1% | 2
COc1cc(=O)n2c(c1C(=O)NCc1ccco1)CCN(Cc1ccc3ccccc3c1)CC2 | nt | nt | 2% | nt | nt | nt
O=C(CN1CCCc2ccccc21)N/N=C/c1ccccc1O | ? | 28µM* | 0% | 3% | 6% | 5
CN(C)c1ccc(/C=N/NC(=O)CCCCCNC(=O)c2ccccc2)cc1 | nt | nt | -1% | 3% | 1% | 3
COC(=O)c1ccc2[nH]c(C)c(CN3CCCC3)c(=O)c2c1 | -15% | 28µM* | 1% | -5% | 0% | 3
O=C(O)c1cccc(N2C(=O)c3cc([N+](=O)[O-])cc4cc([N+](=O)[O-])cc(c34)C2=O)c1 | ? | -2% | 1% | nt | 32µM* | 11
CCc1ccc(C(=O)c2cn(CC(=O)Nc3ccc4c(c3)OCCO4)c3ccc(CC)cc3c2=O)cc1 | nt | 1% | 3% | 5% | nt | nt
SMILES | Menin MLL FP TR | ClpP mod | PINK1 expr mod | Epigenetic reg | MLL CXXC-DNA inh | Menin-MLL FL inh
Fc1ccc(N/N=C/c2ccc(N3CCOCC3)cc2)c(F)c1 | ? | 35µM* | 2% | -2% | -3% | -4
CC(C)COc1ccc(-c2nnc(-c3ccncc3)o2)cc1 | -7% | 32µM* | 17% | -1% | -2% | -1
Cc1ccc(S(=O)(=O)N(CC(=O)Nc2ccc(Cl)c([N+](=O)[O-])c2)C2CCCCC2)cc1 | -3% | 28µM* | -2% | -1% | -20% | 2
Fc1ccc(CN2CCN(C(c3ccccc3)c3ccccc3)CC2)cc1 | ? | 0% | 40µM* | nt | -1% | 6
CSc1nc(-c2ccccc2)cc(C)c1C#N | 28% | nt | 0% | 3% | 0% | 5
CC(=O)NCCNC(=O)c1cnn(-c2nccc(-c3cc(C)sc3C)n2)c1C | nt | nt | 1% | nt | nt | nt
O=C1N/C(=C/c2cccn2-c2ccccc2)C(=O)N1Cc1ccc(F)cc1 | 0% | 1% | ? | 7.1µM* | 10% | 7
COc1ccc(-c2ccc3c(c2)S(=O)(=O)c2cccc(C(=O)NCc4cccc(OC(F)(F)F)c4)c2C3=O)cc1OC | nt | 1% | 4.5µM* | nt | nt | nt
CCOC(=O)COc1ccc2c(c1)C(=O)CC1(CCCCC1)O2 | -14% | 28µM* | -2%[38.3 µM] | 0% | -6% | 3
CC(NC(=O)COc1cccc(Br)c1)C(=O)O (configuration not stated) | -12% | 28µM* | -1% | -1% | 8% | 0
CCC(=O)Nc1nnc(-c2ccccn2)o1 | 11% | ? | 0% | -1% | 4% | 3
O=c1[nH]c(NCCO)nc2c1C1(CCCCC1)Cc1ccccc1-2 | 16% | 32µM* | -1% | -1% | 2% | 3
O=C(O)c1ccccc1NCc1ccncc1 | -25% | 14µM* | 4%[38.3 µM] | 0% | 2% | -1
COC(=O)[C@@H]1CCCN1Cc1ccc2c(c1)CN(Cc1coc3ccc(C)cc3c1=O)CCO2 | nt | nt | 1% | nt | nt | nt
Cc1cnc(-n2ncc(C(=O)NCCc3ccccn3)c2C)nc1-c1ccc(F)cc1 | nt | nt | -1% | nt | nt | nt
COCC(=O)NCCNc1nc2ccc(C)cc2cc1C | 7% | 28µM* | 0% | 0% | 4% | 1
Cn1ccnc1SCC(=O)n1c2c(c3ccccc31)CCCC2 | -8% | 32µM* | 1% | -2% | 2% | -1
COc1cccc2c1cc1c(=O)n(CC(=O)N3CCN(c4ccc(F)cc4)CC3)nc(C)n12 | nt | 20µM* | 0% | 0% | nt | nt
